Test results published in PubChem BioAssay (Tox21).
Values without a mark were called inactive. Results filed as inconclusive are left out. Entries that show only a call come without a potency. Activity calls are given as the source filed them. Unless noted, the call rests on the fitted dose curve; in most records, active means well fitted curve in the direction sought with a large enough effect in the repeat runs; inconclusive means weak or mixed curves; inactive means no such curve, though single readings can be large; an effect the other way counts as inactive or inconclusive.

Experiments:
[1] = qHTS RealTime-Glo MT Cell Viability Assay in HEK293 cells - 0 hour (AID 1224880); further: top concentration of the series differs between compounds; nearly all actives have a fitted effect of over 45% in size
How it was run: (§1)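 Viable HEK293 cells reduce a cell-permeant prosubstrate; the product diffuses out and is consumed by NanoLuc in the medium to give light. Compounds went in after a 5 h incubation and plates were read over the treatment course.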

[2] = A CellTox Green Cytotoxicity Assay to monitor cytotoxicity in HEK293 cells - 32 hour (AID 1224881); further: nearly all actives have a fitted effect of over 40% in size; further: potency means the concentration at half of the fitted maximal effect
How it was run: (§2)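 Fluorescence intensity, read at 0, 8, 16, 24, 32 and 40 h of compound treatment, reflected dye binding to DNA of dead HEK293 cells; compounds (23 nL, DMSO) were added 5 h after plating cells with reagent.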

[3] = A CellTox Green Cytotoxicity Assay to monitor cytotoxicity in HepG2 cells - 0 hour (AID 1224882); further: nearly all actives have a fitted effect of over 35% in size
How it was run: (§3)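 Using 1536-well format, dye-containing HepG2 suspension was seeded, allowed 5 h at 37 C/5% CO2, dosed by pintool with compounds, positive and negative controls, and imaged for fluorescence across 40 h.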

[4] = A CellTox Green Cytotoxicity Assay to monitor cytotoxicity in HepG2 cells - 32 hour (AID 1224883); further: nearly all actives have a fitted effect of over 50% in size; further: potency means the concentration at half of the fitted maximal effect
How it was run: as §3

[5] = qHTS RealTime-Glo MT Cell Viability Assay in HepG2 cells - 16 hour (AID 1224885); further: nearly all actives have a fitted effect of over 50% in size
How it was run: (§4)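 Cell number in HepG2 cultures estimated from NanoLuc luminescence generated by metabolic reduction of a prosubstrate by living cells. The homogeneous, nonlytic format allowed repeated reads at 0, 8, 16, 24, 32 and 40 h of compound exposure.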

[6] = qHTS RealTime-Glo MT Cell Viability Assay in HEK293 cells - 24 hour (AID 1224886); further: nearly all actives have a fitted effect of over 50% in size; further: potency means the concentration at half of the fitted maximal effect
How it was run: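 Homogeneous bioluminescent viability format in HEK293 cells (600 cells/well). Following 5 h at 37 C/5% CO2, 23 nL compound was pintooled; the signal was measured repeatedly during 40 h incubation.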

[7] = qHTS RealTime-Glo MT Cell Viability Assay in HEK293 cells - 8 hour (AID 1224887); further: nearly all actives have a fitted effect of over 50% in size; further: potency means the concentration at half of the fitted maximal effect
How it was run: as §1

[8] = A CellTox Green Cytotoxicity Assay to monitor cytotoxicity in HEK293 cells - 16 hour (AID 1224888); further: nearly all actives have a fitted effect of over 35% in size
How it was run: as §2

[9] = A CellTox Green Cytotoxicity Assay to monitor cytotoxicity in HepG2 cells - 8 hour (AID 1224890); further: nearly all actives have a fitted effect of over 45% in size
How it was run: as §3

[10] = qHTS assay to identify small molecule antagonists of the estrogen receptor alpha (ER-alpha) signaling pathway using the BG1 cell line in the presence of 0.1 nM 17-beta-estradiol - cell viability counter screen (AID 1259241); further: nearly all actives have a fitted effect of over 40% in size
How it was run: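 Cells were plated and left 24 hr, compounds in DMSO were pinned in, 17beta-estradiol was added to 0.1 nM final, and after 22 hr CellTiter-Fluor reagent was added for 30 min before fluorescence was read.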

[11] = qHTS assay to identify small molecule antagonists of the androgen receptor (AR) signaling pathway using the MDA cell line in the presence of 0.5 nM R1881 - cell viability counter screen (AID 1259242); further: nearly all actives have a fitted effect of over 45% in size
How it was run: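 Viability of MDA-kb2 cells was multiplexed with the luciferase AR readout; after 16 hr with compounds and R1881 at 0.5 nM final, CellTiter-Fluor fluorescence was recorded.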

[12] = target: Estrogen receptor (Homo sapiens) (UniProt P03372); assay: qHTS assay to identify small molecule antagonists of the estrogen receptor alpha (ER-alpha) signaling pathway using the BG1 cell line in the presence of 0.1 nM 17-beta-estradiol (AID 1259244); further: nearly all actives have a fitted effect of over 50% in size; further: potency means the concentration at half of the fitted maximal effect
Estrogen receptor (Homo sapiens), sequence (P03372 whole entry, looked up): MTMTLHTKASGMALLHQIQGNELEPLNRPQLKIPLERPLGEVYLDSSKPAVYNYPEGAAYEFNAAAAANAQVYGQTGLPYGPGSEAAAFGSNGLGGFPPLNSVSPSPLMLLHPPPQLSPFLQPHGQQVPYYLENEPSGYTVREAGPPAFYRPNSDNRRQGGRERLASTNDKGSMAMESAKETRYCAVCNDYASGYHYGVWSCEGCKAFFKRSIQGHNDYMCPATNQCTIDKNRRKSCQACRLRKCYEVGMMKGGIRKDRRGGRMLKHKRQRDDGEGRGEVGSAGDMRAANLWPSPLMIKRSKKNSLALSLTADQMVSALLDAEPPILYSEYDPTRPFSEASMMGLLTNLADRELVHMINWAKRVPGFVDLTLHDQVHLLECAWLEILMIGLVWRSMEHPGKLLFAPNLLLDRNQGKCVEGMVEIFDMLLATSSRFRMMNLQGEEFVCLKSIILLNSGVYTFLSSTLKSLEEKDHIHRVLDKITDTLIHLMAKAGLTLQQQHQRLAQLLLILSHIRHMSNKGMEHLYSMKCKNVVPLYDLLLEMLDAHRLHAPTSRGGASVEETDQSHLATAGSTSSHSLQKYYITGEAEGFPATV
How it was run: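 Estradiol at 0.1 nM (final) stimulates the endogenous ER-alpha of VM7Luc4E2 cells carrying an ERE-driven luciferase; compounds are co-incubated 22 h at 37C and luciferase output quantified by luminescence.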

[13] = qHTS assay to identify small molecule HDAC inhibitors (AID 1259364); further: potency means the concentration at half of the fitted maximal effect;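 further: wild-type HCT-116 cells with endogenous class I/II HDAC activity; nearly all actives have a fitted effect of over 45% in size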
How it was run: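 Read-out: luminescence of HDAC-Glo I/II reagent, 30 min RT, reflecting class I/II deacetylase activity in whole HCT-116 cells pre-exposed 2 h to DMSO-dissolved compounds.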

[14] = qHTS assay to identify small molecule HDAC inhibitors - cell viability counter screen (AID 1259365)
How it was run: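 Counter screen in wild-type HCT-116 cells: compounds dissolved in DMSO are pin-transferred onto overnight-plated cells and left 2hr at 37C. ATP-based CellTiter-Glo luminescence then measures viable cells.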

[15] = qHTS assay to identify small molecule agonists of the sonic hedgehog signaling (Shh) pathway - cell viability counter screen (AID 1259366); further: nearly all actives have a fitted effect of over 50% in size
How it was run: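 Cells are plated at 2,000 per well and left 4hr at 37C, 5% CO2 before compound addition. After 23hr of treatment, CellTiter-Fluor reagent is added for 1hr at 37C and fluorescence is measured.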

[16] = qHTS assay to identify small molecule antagonists of the sonic hedgehog signaling (Shh) pathway - cell viability counter screen (AID 1259367); further: nearly all actives have a fitted effect of over 55% in size; further: potency means the concentration at half of the fitted maximal effect
How it was run: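 NIH/3T3-derived Gli1-Luc reporter cells, 2,000/well, plated 4 hr before compound addition, then stimulated with conditioned medium for 24 hr at 37C. Viability measured in the same wells by CellTiter-Fluor fluorescence, reagent added at 23 hr for 1 hr.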

[17] = qHTS RealTime-Glo MT Cell Viability Assay in HepG2 cells - 0 hour (AID 1224889); further: nearly all actives have a fitted effect of over 50% in size
How it was run: as §4

[18] = qHTS assay to identify small molecule phospholipidosis (PLD) inducers (AID 1259344; active means well fitted curve in the direction sought with a large enough effect; an effect the other way counts as inactive or inconclusive)
How it was run: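 HepG2 cells, 900/well, treated with compound plus LipidTOX Red for 24 h at 37 C; amiodarone positive and DMSO negative controls. Fixed with paraformaldehyde/Hoechst, then high-content imaging scored LipidTOX pit count and integrated intensity per well and per cell.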

[19] = A CellTox Green Cytotoxicity Assay to monitor cytotoxicity in HEK293 cells - 8 hour (AID 1224884); further: nearly all actives have a fitted effect of over 35% in size
How it was run: as §2

| SMILES | Potency [1] | Potency [2] | Potency [3] | Potency [4] | Potency [5] | Potency [6] | Potency [7] | Potency [8] | Potency [9] | Potency [10] | Potency [11] | Potency [12] | Potency [13] | Potency [14] | Potency [15] | Potency [16] | Potency [17] | Potency [18] | Potency [19] |
| --- | --- | --- | --- | --- | --- | --- | --- | --- | --- | --- | --- | --- | --- | --- | --- | --- | --- | --- | --- |
| CCC(=O)C1CC(C(C)C)CC=C1C (configuration not stated) | inactive | inactive | inactive | inactive | inactive | inactive | inactive | inactive | inactive | inactive | inactive | inactive | inactive | inactive | inactive | inactive |  |  |  |
| CC(C)(c1ccccc1)c1ccccc1 | inactive | 51.1 µM (active) | inactive | inactive | inactive | inactive |  |  | inactive | inactive | inactive |  | inactive | inactive | inactive | inactive | inactive |  |  |
| CC(C)=CCC1C(=O)N(c2ccccc2)N(c2ccccc2)C1=O | inactive | inactive | inactive | inactive | inactive | inactive | inactive | inactive | inactive | inactive | inactive | inactive | inactive |  | inactive | inactive | inactive | inactive |  |
| O=C1NCCN1CCO | inactive | inactive | inactive | inactive |  | inactive | inactive | inactive | inactive | inactive | inactive |  |  | inactive | inactive | inactive | inactive |  | inactive |
| CC(CCC(=O)O)C(=O)O (configuration not stated) | inactive | inactive | inactive | inactive | inactive | inactive | inactive | inactive | inactive | inactive | inactive |  | inactive | inactive | inactive | inactive | inactive |  |  |
| O=C(O)c1cccc(-c2noc(-c3ccccc3F)n2)c1 | inactive | inactive | inactive | inactive |  | inactive | inactive | inactive | inactive | inactive | inactive |  | 0.422 µM (active) |  | inactive | inactive |  | inactive | inactive |
| C=CC(=O)OCC1CC2CC1C1CCC(COC(=O)C=C)C21 (configuration not stated) | inactive | 49 µM (active) | inactive | 43.6 µM (active) |  |  | inactive | inactive | inactive | inactive | inactive |  | inactive | inactive |  |  | inactive |  | inactive |
| COc1ccccc1Oc1c(NS(=O)(=O)c2ccc(C(C)(C)C)cc2)nc(-c2ncccn2)nc1OCCO | inactive | inactive | inactive | inactive | inactive | inactive | inactive | inactive | inactive | inactive | inactive | inactive |  | inactive | inactive | 26.6 µM (active) | inactive | inactive |  |
| COc1cc(C(=O)NCCCCCC(=O)O)cc(OC)c1OC | inactive | inactive | inactive | inactive | inactive | inactive | inactive | inactive | inactive | inactive | inactive | inactive |  | inactive | inactive | inactive |  | inactive |  |
| Brc1cc(Br)c(Oc2cc(Br)c(Br)cc2Br)cc1Br | inactive | inactive | inactive | inactive | inactive | inactive | inactive | inactive | inactive | inactive | inactive |  | inactive | inactive | inactive | inactive | inactive |  |  |
| COc1ccccc1NC(=O)c1cc2ccccc2cc1O | inactive | inactive | inactive | inactive |  | 34.7 µM (active) | 34.7 µM (active) |  | inactive | inactive | inactive | 43.3 µM (active) | 24.3 µM (active) | inactive |  | inactive | inactive |  | inactive |
| c1ccc2sc(SN(C3CCCCC3)C3CCCCC3)nc2c1 | inactive | inactive | inactive | inactive |  | inactive | inactive | inactive | inactive | inactive | inactive | inactive | inactive | inactive | inactive | inactive |  |  | inactive |
| CCCCN(CCN(CCCC)C(=O)N1CCOCC1)C(=O)N1CCOCC1 | inactive | inactive | inactive | inactive |  | inactive | inactive |  | inactive | inactive | inactive | inactive | inactive | inactive | inactive | 26.6 µM (active) | inactive |  | inactive |
| O=C(O)C[C@H](NC(=O)OCc1ccccc1)C(=O)O | inactive | inactive | inactive | inactive | inactive | inactive | inactive |  | inactive | inactive | inactive | inactive | inactive | inactive | inactive | inactive | inactive |  |  |
| Clc1ccc(Nc2nnc(Cc3ccncc3)c3ccccc23)cc1 | inactive | inactive | inactive | inactive |  |  |  | inactive | inactive | inactive | inactive | 29.8 µM (active) | inactive | inactive |  |  | inactive | inactive | inactive |
| CCCCCCCC/C=C\CCCCCCCCO | inactive | inactive | inactive | inactive |  | inactive | inactive | inactive | inactive | inactive | inactive |  | inactive | inactive | inactive | inactive |  |  | inactive |
